Records with an inconclusive call do not appear. Activity calls are given as the source filed them. How the source made its calls: active means hit-call score of the fitted dose curve at least 0.9, where 1 is the maximum; inconclusive means response in the unintended direction; inactive means score below 0.9.

The assay can be described thus: Tanguay_ZF_120hpf_NC_legacy: (Legacy) Oregon State University Tanguay Lab 120 Hour Post-fertilization zebrafish Assay for Notochord and Tail Malformation (AID 2283656). In a few lines: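 Dechorionated Tropical 5D wild-type zebrafish embryos, one per well from 6 hpf, statically exposed to 120 hpf at 28C in 0.64% DMSO final. Notochord distortion scored present/absent by brightfield; dead embryos excluded.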
Regarding `ClC1=C(Cl)[C@]2(Cl)[C@@H]3[C@@H]4C[C@@H]([C@H]5O[C@@H]45)[C@@H]3[C@@]1(Cl)C2(Cl)Cl`, the call was inactive. The value for `N#Cc1ccc(N(CC(N)=O)CC(F)(F)F)cc1C(F)(F)F` was “inactive”.

On to `CCOCCOC(C)=O`, for which the call was inactive. Take `Nn1cnnc1`: the call was inactive.

Regarding `Cc1cc2c3c(c1)C(c1ccccc1)=N[C@@H](NC(=O)c1ccncc1)C(=O)N3CC2`, the outcome was inactive.

Turning to `CN(C)CCO`, the call was inactive. Consider `O=C(N[C@H]1CN2CCC1CC2)c1cc2ccoc2cn1`, for which the call was inactive. For the molecule `C1CC2OC2CC1C1CO1` (stereo not given), the molecule was called inactive.

For the molecule `Cc1cc(O)ccc1Cl`, the molecule was classed as inactive. Regarding `c1cc2ccc3cccc4ccc(c1)c2c34`, the molecule was called inactive.

With `O=S(=O)(O)C(F)(F)C(F)(F)C(F)(F)C(F)(F)F`, the outcome was inactive. `Nc1ccc(-c2ccc(N)cc2)cc1`: the molecule was called inactive. Take `C=CC(=O)NCNC(=O)C=C`: the result was inactive.

Take `C=CC(N)=O`: the result was inactive. As for `Cc1ccccc1O`, the outcome was inactive. The value for `Cc1cccc([N+](=O)[O-])c1` was “inactive”; that for `Clc1ccc(C(c2ccccc2Cl)C(Cl)(Cl)Cl)cc1` (stereo not given) was “inactive”; that for `CC(C)(O)C(=O)Nc1ccc([N+](=O)[O-])c(C(F)(F)F)c1` was “inactive”.

As to `CO/C=C(/C(=O)OC)c1ccccc1COc1cccc(C(F)(F)F)n1`, the call was inactive.

Regarding `CCC(C)c1cc([N+](=O)[O-])cc([N+](=O)[O-])c1O` (stereo not given), the result was inactive. On to `ClC1=C(Cl)[C@]2(Cl)[C@@H]3[C@@H](Cl)[C@H]4O[C@H]4[C@@H]3C1(Cl)C2(Cl)Cl`, for which the call was inactive. Consider `O=NN(c1ccccc1)c1ccccc1`, for which the outcome was inactive. Regarding `ClC1=C(Cl)[C@]2(Cl)[C@@H]3[C@H]4C[C@H]([C@@H]5O[C@H]45)[C@@H]3[C@@]1(Cl)C2(Cl)Cl`, the result was inactive. For `ClC(Cl)=C(c1ccc(Cl)cc1)c1ccc(Cl)cc1`, the outcome was inactive.

As to `CCCCCCOC(=O)c1ccccc1C(=O)OCCCCCC`, the result was inactive. On to `O=C(O)C(F)(F)C(F)(F)C(F)(F)C(F)(F)C(F)(F)F`, for which the outcome was inactive. Consider `O=C(NC(=O)c1cc(F)c(F)cc1Cl)Nc1cc(F)ccc1N1CCC(C(=O)O)CC1`, for which the molecule was called inactive. `C[C@]12CCC(=O)C=C1CC[C@@H]1[C@@H]2CC[C@@]2(C)[C@H]1CC[C@]2(C)O`: the molecule was classed as inactive. For `CC(C)C(=O)OCC(C)(C)C(OC(=O)C(C)C)C(C)C` (stereo not given), the call was inactive. To `Oc1ccc(Cl)cc1Cl` belongs “inactive”.

The values above are taken from PubChem BioAssay (EPA / NIEHS).
